# Molecular target: Glucose transporter (Leishmania mexicana) (UniProt O61059)
# Test: ST_JUDE_LEISH: Cytotoxicity at 2uM final concentration against transgenic Leishmania Mexicana promastigotes LmGT2 that are glucose transport deficient and complemented with the L. Mexicana glucose transporter 2. Activity is measured by DNA content using SYBR green in vitro
# Format: functional
row,SMILES,inhibition [%]
1,Cc1cccc(CN2CCC(CNC(=O)c3cc4c(-c5ccccc5F)nn(C)c4s3)CC2)c1,2.82
2,CC(CCc1ccc(OCc2ccccc2)cc1)NCC(O)c1ccccc1 (stereo not given),-0.69
3,CCc1cc2c(cc1CC)CC(NC[C@@H](O)c1ccc(O)c3[nH]c(=O)ccc13)C2,2.1
4,CCC[C@@H]([C@@H](CC1CCCCC1)C(=O)N[C@H](C(=O)Nc1nccs1)C(C)(C)SCCOCCOCC)N(O)C=O,5.39
5,CC(C)CCNc1nc(NCCCc2ccccc2)c2cc(O)ccc2n1,8.25
6,O=[N+]([O-])c1cccc(-c2nc(-c3ccc(Br)cc3)[nH]c2-c2ccc(Br)cc2)c1,1.57
7,CC(CC(=O)NCC1(c2ccc(F)cc2Cl)CCOCC1)C(=O)c1ccc(Cl)cc1 (stereo not given),1.88
8,Nc1nc(N)c2c(ccc3c2ccn3Cc2ccc3c(c2)OCO3)n1,93.7
9,O=C(/C=C/c1ccc(Cl)c(Cl)c1)NCCCCCN1CCC(c2cn[nH]c2-c2ccccc2)CC1,1.87
10,Nc1c2c(nc3ccc(NC(=O)CCCCCc4ccccc4)cc13)CCCC2,10
11,CCOC(=O)N1CCN(C(=O)Nc2ccc(Cl)cc2)CC1,0.32
12,O=C(Nc1nc(-c2ccccn2)cs1)c1ccc(S(=O)(=O)N2CCc3ccccc32)cc1,2.63
13,Cc1noc(C)c1-c1ccc2c(Nc3ccccc3N3CCOCC3)c(C(=O)NCc3ccccc3)cnc2c1,1.84
14,O=C(/C=C/c1ccc(Cl)c(Cl)c1)NCCCCCCN1CCN(C(=O)Nc2ccc(OC(F)F)cc2)CC1,6.38
15,COc1ccc(C(=O)NCCCCN2CCC(c3ccc4c(c3OC)CCCC4)CC2)cc1-c1ccc(C(F)(F)F)cc1,-1.69
16,COc1cccc(OC)c1CN1CCC(N(C)CCCCCCCCN2CCC(OC(=O)Nc3ccccc3-c3ccccc3)CC2)CC1,74.3
17,CCCCN(CCCC)CCCN(CCCN(CCCC)CCCC)c1cc(C)nc(Nc2ccc(Br)cc2)n1,-1.15
18,O=c1cc(NCCCNC2CCCc3c2cc(Cl)c(Cl)c3Cl)[nH]c2ccccc12 (stereo not given),0.08
19,CNC(=O)c1cnc(Nc2ccc(N3CCN(C)CC3)cc2)nc1Nc1cccc([N+](=O)[O-])c1,1.22
20,c1ccc(C2CCN(Cc3ccc(-c4c[nH]c5nc(NC6CCCC6)ncc45)cc3)CC2)cc1,1.65

row,SMILES,inhibition [%]
1,COc1cc(C2NCC3(CCOCC3)c3cc4c(cc32)OCCO4)cc(OC)c1OC (stereo not given),7.63
2,CCc1c[nH]c2c(N3CCCS3(=O)=O)cc(C(=O)N[C@@H](Cc3ccccc3)[C@H](O)CNC(C)(C)c3cccc(C(F)(F)F)c3)cc12,0.6
3,CC(C)c1ccc(NC(=O)c2ccc(C(=O)NC3CCN(CC4CCCCC4)C3)cc2)cc1 (stereo not given),3.15
4,CCCN(CCC)S(=O)(=O)c1ccc(C(=O)N2CCC(C(=O)OCC)CC2)cc1,5.48
5,Cc1cccc2nc(-c3ccc(-c4ccc(CNCc5ccc(S(C)(=O)=O)cc5)cc4)cc3)[nH]c12,7.88
6,CCN(CC)C(C)(C)CN(Cc1ccc(-c2ccc(C(F)(F)F)cc2)cc1)C(=O)Cn1c(CCc2cccc(F)c2F)nc(=O)c2ccccc21,5.98
7,CCC(=Cc1cccc([N+](=O)[O-])c1)C(=O)NCC1CCN(c2nc3cc(OC)c(OC)cc3c(=N)[nH]2)CC1,6.83
8,CN1CCN(c2cc3c(Nc4ccc5c(cnn5Cc5ccccc5)c4)ncnc3cn2)CC1,2.17
9,FC(F)(F)c1cc(C(F)(F)F)c2cc(CNCCCNc3nc4ccccc4[nH]3)[nH]c2c1,-1.92
10,C=CCc1ccc(C[C@H](NC(=O)OC(C)(C)C)C(=O)OC)cc1,34.5
11,FC(F)(F)COc1c(CNCCCCCCNCc2ccc3ccccc3c2OCC(F)(F)F)ccc2ccccc12,104
12,NS(=O)(=O)c1ccc(CNc2ccc3ncc(-c4ccc(Cl)cc4)n3n2)cc1,-0.35
13,Cc1ccc(NC(=O)Nc2ccc(Cl)cc2)cc1-c1cccc(C(=O)Nc2ccc(F)cc2)c1,5.14
14,O=C(NCCCCN1CCC(c2nc3ccccc3s2)CC1)c1cc2ccccc2[nH]1,-1.01
15,CC[C@H](C)CNC(=O)c1cncc(-c2cccc(CN3CCC(N4CCCC4)CC3)c2)c1,-0.34
16,Cc1ccccc1C1CCN(c2ccc(C(=O)Nc3ccc(F)cc3)cn2)CC1,5.56
17,ON=C1CCc2cc(-c3cc(-c4ccc(OC5CCNCC5)cc4)oc3-c3ccncc3)ccc21,-0.04
18,COc1ccc(CCCN2C(=O)C(c3ccccc3)(c3ccccc3)N=C2N)cc1,-1.7
19,Cc1cc(N[C@@H](Cc2ccccc2)C(=O)NCc2cccs2)nc(Nc2ccccc2)n1,3.98
20,O=C(NCCc1ccccc1)N(Cc1ccccc1-c1ccc(CNCCc2ccccc2)cc1)C1CCN(Cc2ccccc2)CC1,3.55

# From ChEMBL document CHEMBL3433997, “St. Jude Leishmania screening dataset” (2016)
